Results as given in PubChem BioAssay AID1731 (National Center for Advancing Translational Sciences (NCATS), 2009).
Calls of active or inactive are those of the source. Where a call stands in place of a potency, no number is given. Calls follow the shape of the dose curve; as a rule, active = well fitted curve in the direction sought with a large enough effect; inactive = no such curve, though single readings can be large or run the other way.

molecular target: Epidermal growth factor receptor (Homo sapiens) (UniProt P00533); experiment: Assay for Inhibitors of the ERK Signaling Pathway using a Homogeneous Screening Assay: EGFR Kinase Inhibition; conditions: homogeneous biochemical assay; series mostly up to 21.9 µM
From the text: qHTS Assay for Inhibitors of the ERK Signaling Pathway using a Homogeneous Screening Assay
NIH Chemical Genomics Center [NCGC]
NIH Molecular Libraries Screening Centers Network [MLSCN]
Assay Submitter (PI): Dr. Wei Zheng, NCGC/NIH
The Ras/extracellular-signal-regulated kinase (ERK) mitogen activated protein (MAP) kinase signaling pathway (ERK1/2 cascade) plays is a key role in transmitting signals from the cell surface to the nucleus (Nishida and Gotoh 1993; Chang and Karin, 2001). The cascade is initiated by the small G-protein Ras, which recruits Raf […], where activation occurs. Alternatively, this pathway can be activated by elevating intracellular cAMP.
Activation of the ERK pathway is essential in increased cell division and cell survival. Sustained and constitutive activation of the ERK pathway, however, has been linked to uncontrolled cell proliferation, increased cell survival, and tumor progression. Thus, the ERK has been as an attractive target for cancer chemotherapy in the past few years (Sebolt-Leopold and Herrera, 2004). Given its physiological and pathological importance, assessment of ERK phosphorylation has been broadly performed in both basic research and drug discovery. Most assays for the measurement of ERK phosphorylation use the antibody-based detection methods, such as western blot and ELISA. These assays require multiple reagent additions with cell wash steps and are not suitable for high-throughput screening.
The current cell-based ERK phosphorylation assay was performed using AlphaScreen platform. AlphaScreen is a two bead-based proximity-dependent chemical energy transfer luminescent assay platform. The assay reagents (ERK SureFire(TM) kit) were supplied from TGR BioSciences (Australia). In the presence of specific antibodies, phosphorylated ERK will bring "donor" and "acceptor" beads to a proximity range (<200 nm), and subsequently lead a chemical luminescent reaction upon exciting donor beads with 680 nm laser. To validate pathway hits from the cell-based assay, enzyme assays consisting of EGFR tyrosine kinase, Raf and MEK were used as a means of deciphering the enzymes of target for the prioritized group of compounds derived from the HEK-293 cell based assay. The compounds were tested against significant members of the ERK signaling pathway EGFR and EGFR mutants (EGFR L858R, EGFR T790M, and EGFR L858R T790M). In order to establish the specificity of the prioritized compounds for EGFR and EGFR mutants, the compounds were also assayed against other important ERK signaling pathway enzymes, c-RAF and MEK-1.
NCGC Assay Protocol Summary:
The HTRF kinase assay (components supplied as kit by Cisbio) was chosen for the EGFR and EGFR mutant enzyme assays that applied the time resolved fluorescence resonance energy transfer (TR-FRET) principle. A peptide substrate is labeled with a biotin that can bind to XL665 labeled streptavidin and the anti-phosphoresidue antibody is labeled with Eu+. Upon phosphorylation of the substrate, the antibody binds to phosphorylated substrate that enables TR-FRET detection in homogenous assay format.
An HTRF Kinease TK assay kit (Cisbio, Bedford, MA) was used to develop the EGFR and EGFR mutant assays (Harbert et al., 2008. Harbert C, Marshall J, Soh S, Steger K. Development of a HTRF Kinase Assay for Determination of Syk Activity. Current Chemical Genomics. 1: 20-26. 2008). EGFR and EGFR mutants were obtained from Invitrogen. The assay buffer was composed of 50 mM HEPES (pH 7.0), 5 mM MgCl2, 5mM DTT, 0.1 % NaN3, 0.1 % BSA and 0.1 mM orthovanadate.
The HTRF assays were preformed according to the HTRF Kinease TK kit. Optimization for each enzyme was preformed in 384 well format (data not included). All reagents were dispensed into 1536 well plates.
(1) Enzyme, […] EGFR at 3 nM final
(2) Compound, 22 nl, Library Compounds in 0.128 to 10 mM titration series or control
(3) Reagent, 1.5 ul 10 uM ATP and 0.25 uM substrate final
(4) Incubation for 30 min, Ambient conditions
[…]

Epidermal growth factor receptor (Homo sapiens), sequence (P00533 whole entry, looked up): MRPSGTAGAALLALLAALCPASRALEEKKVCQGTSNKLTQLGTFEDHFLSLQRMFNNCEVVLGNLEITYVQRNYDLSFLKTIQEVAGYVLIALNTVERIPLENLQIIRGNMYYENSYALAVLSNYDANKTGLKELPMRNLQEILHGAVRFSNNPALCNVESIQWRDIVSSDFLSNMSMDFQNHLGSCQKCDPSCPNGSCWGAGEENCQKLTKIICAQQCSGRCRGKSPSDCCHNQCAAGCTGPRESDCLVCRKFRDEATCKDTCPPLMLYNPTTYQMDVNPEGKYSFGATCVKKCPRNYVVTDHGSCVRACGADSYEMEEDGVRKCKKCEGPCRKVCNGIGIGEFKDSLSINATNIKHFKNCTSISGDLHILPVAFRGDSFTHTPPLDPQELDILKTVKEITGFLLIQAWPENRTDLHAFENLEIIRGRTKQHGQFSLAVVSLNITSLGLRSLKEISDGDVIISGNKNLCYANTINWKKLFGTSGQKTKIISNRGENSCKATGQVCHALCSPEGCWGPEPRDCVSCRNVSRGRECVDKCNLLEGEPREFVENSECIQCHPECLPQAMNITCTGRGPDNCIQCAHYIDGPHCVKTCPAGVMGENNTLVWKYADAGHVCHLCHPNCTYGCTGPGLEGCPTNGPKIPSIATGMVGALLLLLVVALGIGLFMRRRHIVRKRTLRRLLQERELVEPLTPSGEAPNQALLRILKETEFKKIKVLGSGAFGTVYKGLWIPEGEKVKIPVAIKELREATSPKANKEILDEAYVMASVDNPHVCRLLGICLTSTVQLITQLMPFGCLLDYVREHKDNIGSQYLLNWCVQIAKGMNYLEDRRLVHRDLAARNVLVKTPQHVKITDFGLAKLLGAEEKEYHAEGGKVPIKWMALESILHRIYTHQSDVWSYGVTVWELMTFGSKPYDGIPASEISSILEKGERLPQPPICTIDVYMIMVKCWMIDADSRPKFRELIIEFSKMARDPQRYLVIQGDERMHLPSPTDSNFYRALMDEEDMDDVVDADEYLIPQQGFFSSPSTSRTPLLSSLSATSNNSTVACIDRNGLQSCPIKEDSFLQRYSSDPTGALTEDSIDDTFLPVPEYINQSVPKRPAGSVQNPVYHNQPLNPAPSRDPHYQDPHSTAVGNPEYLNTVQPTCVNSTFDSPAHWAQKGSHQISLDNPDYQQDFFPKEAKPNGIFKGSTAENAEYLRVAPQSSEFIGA

For `COc1ccc(C(=O)c2ccc(Cl)c([N+](=O)[O-])c2)cc1`, which Potency is on record?
The Potency was “inactive”.

`Cn1c(=O)[nH]c2nnc(-c3ccc(Cl)c(Cl)c3)nc2c1=O` was tested. Which Potency did it give?
Its Potency is “inactive”.

How did the Potency turn out when `O=C1c2ccccc2C(=O)c2c(NCCCN(CCO)CCO)cccc21` was run?
The Potency was “inactive”.

Which Potency does the source give for `Cc1ccc2nc(=O)c(NNc3ccccc3)cnc2c1` here?
Its Potency is 708 nM (active).

With `O=C1c2ccccc2C(=O)c2c1cccc2N1CCCC1` as the molecule, how does the Potency read?
Its Potency is “inactive”.

With `N#C/C(=C(/N)Sc1ccc(N)cc1)c1ccccc1C(F)(F)F` as the molecule, how does the Potency read?
Its Potency is “inactive”.

How did the Potency turn out when `Cc1nc2ccccc2nc(=O)c1NNc1ccccc1` was run?
The Potency was 708 nM (active).

With `Cc1ccc(NNc2c(C)nc3ccccc3nc2=O)cc1` as the molecule, how does the Potency read?
Its Potency is 4470 nM (active).

With `O=C(Nc1nc(-c2ccccc2)cs1)c1ccc(N2CCOCC2)c([N+](=O)[O-])c1` as the molecule, how does the Potency read?
Its Potency is “inactive”.

How did the Potency turn out when `CN(C)c1cccc2c1C(=O)c1ccccc1C2=O` was run?
Its Potency is “inactive”.

`CNc1cccc2c1C(=O)c1ccccc1C2=O` was tested. Which Potency did it give?
Its Potency is “inactive”.

Which Potency does the source give for `Fc1ccc(Nc2ncnc3sc4c(c23)CCC4)cc1F` here?
Its Potency is 70.8 nM (active).

Which Potency does the source give for `CS(=O)(=O)CCNCc1nc(-c2ccc3ncnc(Nc4ccc(OCc5cccc(F)c5)c(Cl)c4)c3c2)cs1` here?
Its Potency is 8.9 nM (active).

`Cn1nc(-c2ccccn2)nc2c(=O)n(C)c(=O)nc1-2` was tested. Which Potency did it give?
The Potency was “inactive”.

With `Cn1nc(-c2ccc(Cl)cc2)nc2c(=O)n(C)c(=O)nc1-2` as the molecule, how does the Potency read?
The Potency was “inactive”.

With `CCN(CC)CCC(=O)Nc1cccc2c1C(=O)c1ccccc1C2=O` as the molecule, how does the Potency read?
Its Potency is “inactive”.

For `CCn1c(=O)c2[nH]c(-c3ccccc3)nc2n(CC)c1=O`, which Potency is on record?
Its Potency is “inactive”.
